Reference: PubChem BioAssay AID1259417 (TB Discovery Research, Infectious Disease Research Institute, 2018)
About 760 (69%) of roughly 1,100 compounds were called active. The rule behind the calls is not given here. The set was probably picked from earlier hits. The list shows a part of the results.

Assay: M. tuberculosis growth inhibition, HTS (AID 1259417);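 note: bacteria grown with compound for 5 days at 37 °C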
Settings: stronger effect = higher value, concentration not given here
[1] = M. tuberculosis DsRed fluorescence growth inhibition
[2] = M. tuberculosis growth inhibition

Compound	inhibition [1]	inhibition [2] [%]
O=C(Nc1nc2c(Cl)cccc2s1)c1ccc([N+](=O)[O-])o1	-3.76% (inactive)	28.2
Cc1ccc2c(c1)c(-c1ccccc1)c(-c1ccccc1)n2CC(O)CN1CCN(CCO)CC1 (stereo unspecified)	23.8% (inactive)	13.1
Cc1ccc(C(=O)Nc2ccc([N+](=O)[O-])cc2)s1	98.3% (active)	94.8
O=C(Nc1ccccc1Br)c1ccc([N+](=O)[O-])o1	64% (active)	42.2
Cc1ccccc1Nc1nc(-c2ccccn2)cs1	87.2% (active)	92.7
Oc1ccc(Br)cc1C1=NNC(c2ccc(F)cc2)C1 (stereo unspecified)	99.5% (active)	100
COc1ccc(-n2c(C)nc3sc4c(c3c2=O)CCCC4)cc1	-4.71% (inactive)	-14.1
CCc1nc2ccccc2n1CCCOc1ccccc1	100% (active)	101
Cc1ccccc1OC(=O)c1sc2ccccc2c1Cl	25.5% (active)	64.7
CN1CCN(C(=S)NC(=O)c2ccc(-c3ccccc3)cc2)CC1	0.913% (inactive)	-8
CCCCOC(=O)CSc1nc(N)c(C#N)c(-c2ccc(OC)cc2)c1C#N	4.48% (active)	30.9
CSc1ccc2nc(Nc3nc4ccc(NC(C)=O)cc4s3)sc2c1	2.19% (inactive)	1.87
CC(C)(C)c1ccc(OCCN2C(=O)C(=O)c3cc(Br)ccc32)cc1	-0.55% (inactive)	-12
CCOc1ccc(C(=O)Nc2ccc(N3CCN(C(=O)c4cccs4)CC3)c(Cl)c2)cc1Br	14.9% (inactive)	-6.08
COc1ccc2nc(C)c3cc(C)oc3c2c1	99.8% (active)	99.6
Cc1ccc(CSCC(=O)Nc2ccc(Cl)c(Cl)c2)cc1	2.65% (inactive)	11.4
O=C(Nc1nnc(-c2ccc(Cl)cc2)o1)c1ccco1	20% (active)	48.4
N#Cc1ccc(NC(=O)CSc2ccc(Cl)cc2)cc1	10.6% (active)	56.7
CC(C)(C)c1ccc(C(=O)Nc2nnc(-c3cccnc3)o2)cc1	83.8% (active)	89.3
O=C(Nc1nnc(-c2ccccc2Cl)o1)c1cccc(Oc2ccccc2)c1	94% (active)	93.2
CC(Oc1ccc(C(=O)NCCc2ccccc2)cc1)C(=O)OCc1ccccc1 (stereo unspecified)	36.1% (active)	55.5
CC1=CC(C)(C)Nc2ccc(OC(=O)c3cccnc3)cc21	9.4% (active)	36.8

Compound	inhibition [1]	inhibition [2] [%]
c1ccc2cc3nc4c(ccc5ccccc54)nc3cc2c1	97.7% (active)	99
COc1cccc(C(=O)Nc2sc3c(c2C(N)=O)CCCCCC3)c1	-2.93% (inactive)	-15.5
CC(C)(C)C(=O)NC(=S)NNC(=O)C(c1ccccc1)c1ccccc1	44.9% (active)	30.8
c1ccc(CN2CCN(c3nc(-c4ccccc4)nc(-n4ccnc4)n3)CC2)cc1	2.46% (inactive)	-9.34
O=S(Cc1ccccc1)c1nc2ccccc2s1 (stereo unspecified)	51.3% (active)	74.9
CC(=N/N=C1\NC(=O)C(Cc2ccc(Cl)cc2)S1)c1ccc(F)cc1 (stereo unspecified)	5% (inactive)	-11.9
CC(C)(C)c1cc(Cl)c(O)c(NC(=S)NC(=O)c2cccc3ccccc23)c1	80.4% (active)	78.3
CCOC(=O)COc1ccc(C(=O)NC2CCCCC2)cc1	1.79% (inactive)	-15.3
CCOC(=O)c1ccc(NC(=O)c2ccc(C)s2)cc1	91.5% (active)	65.1
CCCC(=O)Nc1nnc(-c2ccc(C)cc2C)o1	2.17% (inactive)	26.4
O=C(c1cccc([N+](=O)[O-])c1)N1N=C(c2ccc(Br)cc2)CC1(O)C(F)(F)F (stereo unspecified)	5.59% (inactive)	21
CCn1nnc(NC(=O)COc2ccc(C3CCCCC3)cc2)n1	37% (active)	86.6
CC(C)N=c1cc2n(-c3ccc(Cl)cc3)c3ccccc3nc-2cc1Nc1ccc(Cl)cc1	100% (active)	99.5
O=C1c2cccc3cccc(c23)C(=O)N1c1ccc2[nH]c(=O)[nH]c2c1	36.4% (active)	63.9
CCOC(=O)CSc1nnc(-c2cccc(Br)c2)o1	67.1% (active)	85.8
COc1cc(CNC(C)c2ccccc2)cc(Cl)c1OCC(=O)Nc1ccccc1 (stereo unspecified)	29.9% (active)	19
c1ccc(OCc2nn3c(-c4n[nH]c5c4CCC5)nnc3s2)cc1	99.1% (active)	99.6
O=C1N(Cc2ccccc2Cl)c2ccc(Br)cc2C1(O)c1c[nH]c2ccccc12 (stereo unspecified)	10.6% (inactive)	-0.98
Clc1ccc(C2=CC(c3ccc(Cl)cc3)n3nnnc3N2)cc1 (stereo unspecified)	43.4% (active)	39.3
CCOCCOC(=O)COc1ccc2c(-c3ccccc3)cc(=O)oc2c1	64% (active)	89
COC(=O)c1sc(NC(=O)c2c(F)c(F)c(F)c(F)c2F)c(C(N)=O)c1C	98.6% (active)	96.9
Cc1ccc(CN=c2c([N+](=O)[O-])nn(-c3cccc(Cl)c3)n2O)cc1	99.8% (active)	100

Compound	inhibition [1]	inhibition [2] [%]
COC(=O)C(C)Oc1ccc2cc(-c3ccc(OC)cc3)c(=O)oc2c1 (stereo unspecified)	66.3% (active)	96.3
CCCCn1c(O)c(/C=C2\C=CC=N2)c(=O)[nH]c1=O	58.2% (active)	89.6
Cn1ccnc1C(O)c1cc(C(C)(C)C)c(O)c(C(C)(C)C)c1 (stereo unspecified)	22.8% (inactive)	28.3
OCCOCCNc1nc(Nc2cccc(F)c2)nc2c1cnn2-c1ccccc1	-4.23% (inactive)	4.68
CCOC(=O)c1c(NC(=O)c2ccc([N+](=O)[O-])c(C)c2)sc(C)c1-c1ccccc1	2.11% (inactive)	-28.3
O=C(Nc1nnc(-c2ccc(F)cc2)o1)c1ccco1	26% (inactive)	16.6
CCOc1ccc2c3c(c(=O)oc2c1OCC)CCCC3	31.8% (active)	41.4
Cc1c(CNC(=O)c2cnn3c2NC(c2ccc(Br)cc2)CC3C(F)(F)F)cnn1C (stereo unspecified)	57.6% (active)	17.9
CCOc1ccc2c(c1)OC(=Cc1cccc(OCC(=O)OC)c1)C2=O	10% (active)	50.5
CC(C)=CCN1CCN(CCC2=C(C)CCCC2(C)C)CC1CCO (stereo unspecified)	-2.34% (inactive)	-26.9
O=C(CSc1ccc(Cl)cc1)Nc1ccc(Br)cn1	2.64% (active)	38
CC1=NN(c2nc3ccccc3s2)C(=O)C1Cc1cccc2ccccc12 (stereo unspecified)	-2.3% (inactive)	21.1
Cc1ccccc1Nc1nc(NCc2ccco2)c2ccccc2n1	-6.74% (inactive)	-22.5
COC(=O)COc1ccc(-c2ccccc2)cc1	48.7% (active)	85.1
O=C(CSc1nnc(-c2cccnc2)o1)N1CCC(Cc2ccccc2)CC1	95.4% (active)	86.2
O=C(Nc1ccc(Cl)c(C(F)(F)F)c1)c1csc2c1CCCC2	1.18% (inactive)	-27.8
Cc1cccc(-c2nsc(SCC(=O)NCC3CCCO3)n2)c1 (stereo unspecified)	94.3% (active)	76.8
Cc1cc(Cl)ccc1NC(=O)CCc1ccc(S(=O)(=O)NC(C)C)cc1	94.8% (active)	83.1
O=C(OCC(=O)c1c[nH]c2ccccc12)c1ccc([N+](=O)[O-])s1	61.6% (active)	52.7
O=C(OCC(=O)N1CCCCC1)c1cc2ccccc2cc1O	47.8% (active)	88.2
Cc1scc(C(=O)NCc2ccco2)c1-c1ccccc1	2.71% (inactive)	6.55
O=C(COc1ccc(C(=O)NCc2ccccc2)cc1)OC1CCCCC1	37.7% (active)	52.9

Compound	inhibition [1]	inhibition [2] [%]
CCOC(=O)C=CC(=O)Nc1sc2c(c1C(=O)OC)CCC2	10.6% (active)	29.7
CCN(CC)C(=S)NC(=O)c1ccc(Cl)cc1	0.912% (inactive)	0.451
Oc1ccc(-c2nc3cc4ccccc4cc3nc2-c2ccccc2)cc1	19.6% (active)	37.8
Nc1ncnc(Sc2nc3ccccc3s2)c1[N+](=O)[O-]	100% (active)	99.4
NC(=O)c1c(NC(=O)c2cccc(F)c2)sc2c1CCC2	-2.04% (inactive)	-14.1
CCC(=O)N1CCN(c2ccc(Cl)cc2NC(=O)CC23CC4CC(CC(C4)C2)C3)CC1	6.85% (inactive)	6.57
Cc1ccc(C(=O)Nc2sc(C)c(C)c2C(N)=O)cc1I	3.89% (inactive)	-13.1
Cc1c(Cl)ccc2sc(N(CCCn3ccnc3)C(=O)c3ccco3)nc12	98.6% (active)	99.5
CCC(=Cc1sc2ccc(OC)cc2[n+]1CCO)C=C1Sc2ccc(OC)cc2N1CCO	9.54% (inactive)	21
CCOC(=O)c1cnc(-n2nc(C)cc2C)nc1Nc1ccc(OC)cc1	54% (active)	30.7
CC12CC3CC(C)(C1)CC(C(=O)Nc1nc4ccccc4s1)(C3)C2	98.3% (active)	97.6
CCC(C)NCCCOc1ccc(Cl)c2ccccc12 (stereo unspecified)	97.1% (active)	89.4
COC(=O)COc1ccc(NC(=O)c2cccc(C)c2)cc1	68.2% (active)	87.4
Cc1ccc(-c2nnc(SCC(=O)Nc3cc(C)on3)o2)cc1	2.19% (active)	50.5
CC(NC(=O)c1ccc([N+](=O)[O-])o1)C12CC3CC(CC(C3)C1)C2 (stereo unspecified)	70% (active)	75.5
O=C(Nc1nnc(-c2cc(Cl)ccc2Cl)o1)c1cccs1	83.8% (active)	82.4
CCOC(=O)C(C)Oc1ccc2c(-c3ccc(OC)cc3)cc(=O)oc2c1 (stereo unspecified)	56.3% (active)	89
CC(C)(C)c1ccc(C(=O)N2N=C(c3ccccc3)CC2(O)C(F)(F)F)cc1 (stereo unspecified)	2.12% (inactive)	-7.59
Clc1ccc(-c2nnc(SCc3ccon3)o2)c(Cl)c1	82.2% (active)	64.9
Cc1ccc(-c2csc(NC(=O)C[n+]3cc(-c4ccc(C)cc4)n4c3CCC4)n2)cc1	13.7% (inactive)	7.92
CCC1CCCCN1C(=O)COC(=O)c1cc2ccccc2cc1O (stereo unspecified)	37.8% (active)	89
COC(=O)COc1ccc(-c2ccc(F)cc2)cc1C=O	39.2% (active)	85.5
